Test results: the supplement of paper PMC10849652
The full data set covers some 7,900 targets. This sample favours those with a hit. About 0.6% of all pairs of compound and target were hits. A number with no mark means an inactive call.

compound: Cc1ccc(C(=O)N(CCCN)[C@@H](c2nc3cc(Cl)ccc3c(=O)n2Cc2ccccc2)C(C)C)cc1 [ispinesib]; assay: log2 fold change, soluble protein after heating vs DMSO (PISA); higher = thermal stabilisation; K562 cells, 10 uM, 30 min; active = over 0.2 and 3.5 SD of the protein, either way, in both replicates (recomputed)
Outline: (§1)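 K562 cells (2×10^6 cells/mL) were treated with 10 μM compound for 30 min, and aliquots were heated for 3 min over 48°C-58°C. Pooled aliquots were extracted in PBS with 0.5% NP-40 at 4°C, and the supernatant after 21,000xg for 90 min was measured by TMTpro 16plex LC-MS/MS with channel sums equalised. Reported thermal stability, relative to control samples and from duplicates, is a log2 fold change.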

Sequence of UniProt P21964 (P21964 whole entry, looked up): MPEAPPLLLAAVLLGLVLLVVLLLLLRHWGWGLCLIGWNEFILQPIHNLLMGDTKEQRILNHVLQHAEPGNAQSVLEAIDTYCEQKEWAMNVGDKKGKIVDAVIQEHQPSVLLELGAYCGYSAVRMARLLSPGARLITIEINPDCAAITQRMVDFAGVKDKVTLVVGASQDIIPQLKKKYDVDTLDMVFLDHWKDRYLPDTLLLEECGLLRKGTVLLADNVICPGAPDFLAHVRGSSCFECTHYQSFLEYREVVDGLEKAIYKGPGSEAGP
Sequence of UniProt Q9Y6H1 (Q9Y6H1 whole entry, looked up): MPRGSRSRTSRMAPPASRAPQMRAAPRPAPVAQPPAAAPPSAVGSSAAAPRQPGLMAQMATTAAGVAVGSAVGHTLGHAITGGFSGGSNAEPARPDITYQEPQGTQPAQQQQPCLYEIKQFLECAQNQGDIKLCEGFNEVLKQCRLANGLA
Sequence of UniProt Q92851 (Q92851 whole entry, looked up): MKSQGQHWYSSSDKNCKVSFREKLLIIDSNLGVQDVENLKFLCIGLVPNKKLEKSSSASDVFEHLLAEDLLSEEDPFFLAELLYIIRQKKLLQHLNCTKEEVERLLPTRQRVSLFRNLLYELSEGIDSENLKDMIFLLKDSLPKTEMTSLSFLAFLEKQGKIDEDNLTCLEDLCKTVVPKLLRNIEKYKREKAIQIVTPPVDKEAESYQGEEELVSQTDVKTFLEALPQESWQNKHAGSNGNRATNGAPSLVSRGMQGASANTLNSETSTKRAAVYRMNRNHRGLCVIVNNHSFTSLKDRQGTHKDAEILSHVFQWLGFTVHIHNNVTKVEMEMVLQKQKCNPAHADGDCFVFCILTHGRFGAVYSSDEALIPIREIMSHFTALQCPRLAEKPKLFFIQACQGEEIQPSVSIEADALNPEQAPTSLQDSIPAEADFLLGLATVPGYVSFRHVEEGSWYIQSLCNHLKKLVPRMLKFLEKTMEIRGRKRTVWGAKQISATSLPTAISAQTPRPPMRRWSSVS
Sequence of UniProt Q12996 (Q12996 whole entry, looked up): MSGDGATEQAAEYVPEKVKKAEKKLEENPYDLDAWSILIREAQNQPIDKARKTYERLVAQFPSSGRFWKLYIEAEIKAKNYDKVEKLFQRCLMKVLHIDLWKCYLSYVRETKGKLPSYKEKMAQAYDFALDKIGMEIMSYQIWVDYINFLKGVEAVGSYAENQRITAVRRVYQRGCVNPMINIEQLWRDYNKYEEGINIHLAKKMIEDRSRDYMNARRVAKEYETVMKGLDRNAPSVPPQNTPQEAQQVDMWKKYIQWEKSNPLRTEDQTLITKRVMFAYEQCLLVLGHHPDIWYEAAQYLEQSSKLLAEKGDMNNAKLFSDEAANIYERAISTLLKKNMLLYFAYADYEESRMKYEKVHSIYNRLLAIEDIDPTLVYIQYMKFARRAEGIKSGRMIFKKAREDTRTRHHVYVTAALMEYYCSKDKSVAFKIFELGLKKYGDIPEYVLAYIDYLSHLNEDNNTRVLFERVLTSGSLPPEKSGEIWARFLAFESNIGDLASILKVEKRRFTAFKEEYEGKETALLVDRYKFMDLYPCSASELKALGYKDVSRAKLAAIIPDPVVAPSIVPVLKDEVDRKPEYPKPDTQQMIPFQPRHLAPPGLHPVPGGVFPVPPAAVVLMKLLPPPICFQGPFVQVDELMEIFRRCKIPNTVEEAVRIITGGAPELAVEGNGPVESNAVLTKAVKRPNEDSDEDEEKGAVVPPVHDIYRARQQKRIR
Sequence of UniProt P20674 (P20674 whole entry, looked up): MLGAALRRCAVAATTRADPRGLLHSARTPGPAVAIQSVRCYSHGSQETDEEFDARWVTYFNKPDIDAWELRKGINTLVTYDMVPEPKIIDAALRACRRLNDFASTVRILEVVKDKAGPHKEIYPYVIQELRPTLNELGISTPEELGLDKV
Sequence of UniProt Q13057 (Q13057 whole entry, looked up): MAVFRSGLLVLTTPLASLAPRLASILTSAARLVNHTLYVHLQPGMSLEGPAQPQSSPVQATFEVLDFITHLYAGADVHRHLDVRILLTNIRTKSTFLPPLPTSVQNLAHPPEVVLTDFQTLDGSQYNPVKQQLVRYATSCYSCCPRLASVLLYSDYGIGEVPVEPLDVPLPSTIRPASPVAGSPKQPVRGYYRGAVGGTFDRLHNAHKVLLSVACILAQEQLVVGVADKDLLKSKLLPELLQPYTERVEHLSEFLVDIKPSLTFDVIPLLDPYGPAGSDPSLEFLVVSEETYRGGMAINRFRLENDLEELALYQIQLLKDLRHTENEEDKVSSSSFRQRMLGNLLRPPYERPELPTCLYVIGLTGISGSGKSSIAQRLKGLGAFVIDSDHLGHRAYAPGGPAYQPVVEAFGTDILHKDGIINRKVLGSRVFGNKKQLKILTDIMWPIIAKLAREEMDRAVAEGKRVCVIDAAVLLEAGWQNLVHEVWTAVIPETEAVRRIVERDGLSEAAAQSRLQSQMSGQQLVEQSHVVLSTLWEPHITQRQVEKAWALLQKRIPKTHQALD
Sequence of UniProt Q9BT78 (Q9BT78 whole entry, looked up): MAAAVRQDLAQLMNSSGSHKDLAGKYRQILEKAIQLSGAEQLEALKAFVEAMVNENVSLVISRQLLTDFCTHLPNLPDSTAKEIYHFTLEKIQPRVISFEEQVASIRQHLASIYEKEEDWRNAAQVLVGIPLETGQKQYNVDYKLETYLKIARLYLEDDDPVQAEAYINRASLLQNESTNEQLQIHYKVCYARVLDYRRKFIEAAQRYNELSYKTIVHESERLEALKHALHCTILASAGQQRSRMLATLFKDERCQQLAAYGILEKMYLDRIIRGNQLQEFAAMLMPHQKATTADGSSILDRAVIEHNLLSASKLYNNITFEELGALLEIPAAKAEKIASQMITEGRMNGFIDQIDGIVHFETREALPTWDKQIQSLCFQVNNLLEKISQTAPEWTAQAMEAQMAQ
Sequence of UniProt Q01459 (Q01459 whole entry, looked up): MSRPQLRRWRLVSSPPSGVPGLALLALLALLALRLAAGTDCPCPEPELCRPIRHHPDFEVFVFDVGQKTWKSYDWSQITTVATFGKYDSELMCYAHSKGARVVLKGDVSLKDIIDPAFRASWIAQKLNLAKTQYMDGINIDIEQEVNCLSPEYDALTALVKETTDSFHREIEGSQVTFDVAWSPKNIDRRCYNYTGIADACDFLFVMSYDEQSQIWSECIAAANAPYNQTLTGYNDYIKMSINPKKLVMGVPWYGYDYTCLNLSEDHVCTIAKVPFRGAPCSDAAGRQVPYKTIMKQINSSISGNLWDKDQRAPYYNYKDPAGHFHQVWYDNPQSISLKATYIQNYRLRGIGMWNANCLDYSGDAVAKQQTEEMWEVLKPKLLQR
Sequence of UniProt Q5VT25 (Q5VT25 whole entry, looked up): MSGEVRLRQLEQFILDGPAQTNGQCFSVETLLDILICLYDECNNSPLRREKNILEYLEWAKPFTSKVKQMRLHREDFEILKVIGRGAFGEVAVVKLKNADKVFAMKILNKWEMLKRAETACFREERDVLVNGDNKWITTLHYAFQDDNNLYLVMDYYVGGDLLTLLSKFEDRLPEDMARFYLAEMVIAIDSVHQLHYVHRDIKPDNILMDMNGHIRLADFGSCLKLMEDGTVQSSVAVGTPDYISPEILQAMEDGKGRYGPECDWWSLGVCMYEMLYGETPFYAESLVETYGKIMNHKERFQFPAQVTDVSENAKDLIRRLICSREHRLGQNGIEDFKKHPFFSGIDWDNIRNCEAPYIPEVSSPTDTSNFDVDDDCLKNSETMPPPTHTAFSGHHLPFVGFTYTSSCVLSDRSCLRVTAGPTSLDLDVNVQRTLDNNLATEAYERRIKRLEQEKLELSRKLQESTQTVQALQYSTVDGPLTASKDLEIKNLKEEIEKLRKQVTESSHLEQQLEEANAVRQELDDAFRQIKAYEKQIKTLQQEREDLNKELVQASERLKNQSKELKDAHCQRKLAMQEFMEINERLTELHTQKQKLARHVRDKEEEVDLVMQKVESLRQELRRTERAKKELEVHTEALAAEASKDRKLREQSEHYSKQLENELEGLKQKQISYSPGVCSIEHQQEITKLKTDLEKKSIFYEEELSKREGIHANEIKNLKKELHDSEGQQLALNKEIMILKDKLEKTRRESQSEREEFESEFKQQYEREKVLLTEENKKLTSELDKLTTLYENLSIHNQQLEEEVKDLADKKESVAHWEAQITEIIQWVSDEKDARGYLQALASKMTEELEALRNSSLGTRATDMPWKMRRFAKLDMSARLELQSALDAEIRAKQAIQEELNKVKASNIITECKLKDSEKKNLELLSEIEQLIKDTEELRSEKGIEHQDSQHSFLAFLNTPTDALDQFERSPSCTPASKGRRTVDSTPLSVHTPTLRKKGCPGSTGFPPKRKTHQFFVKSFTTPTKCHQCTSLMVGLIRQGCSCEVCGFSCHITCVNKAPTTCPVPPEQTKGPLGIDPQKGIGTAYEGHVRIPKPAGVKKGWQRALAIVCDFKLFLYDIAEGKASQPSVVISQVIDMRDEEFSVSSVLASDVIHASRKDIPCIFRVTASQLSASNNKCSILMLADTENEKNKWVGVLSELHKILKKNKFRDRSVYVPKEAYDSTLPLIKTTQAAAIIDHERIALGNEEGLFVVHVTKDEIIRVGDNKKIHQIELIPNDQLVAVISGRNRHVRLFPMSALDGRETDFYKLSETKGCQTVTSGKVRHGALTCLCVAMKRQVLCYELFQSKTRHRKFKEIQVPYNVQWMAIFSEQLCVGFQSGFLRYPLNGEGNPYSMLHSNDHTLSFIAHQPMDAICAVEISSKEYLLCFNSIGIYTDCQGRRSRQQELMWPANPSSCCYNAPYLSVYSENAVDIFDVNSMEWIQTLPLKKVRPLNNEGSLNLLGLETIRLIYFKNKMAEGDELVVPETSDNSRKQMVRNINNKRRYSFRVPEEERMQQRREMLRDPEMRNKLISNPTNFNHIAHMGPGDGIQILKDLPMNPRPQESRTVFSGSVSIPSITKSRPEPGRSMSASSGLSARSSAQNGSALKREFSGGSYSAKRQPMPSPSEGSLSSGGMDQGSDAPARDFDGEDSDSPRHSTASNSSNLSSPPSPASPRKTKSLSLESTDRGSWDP

Target	log2 fold change
C9orf72 (UniProt Q96LT7)	0.04
CDK13 (UniProt Q14004)	0.063
CTBS (UniProt Q01459)	-0.092
CCNB1 (UniProt P14635)	0.043
COMT (UniProt P21964)	0.235 (active)
CEPT1 (UniProt Q9Y6K0)	-0.214
COPS4 (UniProt Q9BT78)	0.086
COASY isoform 2 (UniProt Q13057)	-0.057
CNOT1 (UniProt A5YKK6)	-0.038
CETN3 (UniProt O15182)	0
CPSF6 isoform 2 (UniProt Q16630)	0.11
CASTOR2 (UniProt A6NHX0)	0.018
CASC3 (UniProt O15234)	-0.094
CLUH, A0A494C0R8	-0.028
CLTB (UniProt P09497)	0.085
CLCN3 isoform 2 (UniProt P51790)	-0.25
CDC123 (UniProt O75794)	0.013
CD55 isoform 7 (UniProt P08174)	0.132

Target	log2 fold change
CLUH (UniProt O75153)	0.043
CSNK1A1 (UniProt P48729)	-0.125
CNTN4 (UniProt Q8IWV2)	-0.046
CDC42BPA isoform 6 (UniProt Q5VT25)	-0.049
CDK5RAP1 (UniProt Q96SZ6)	0.048
CASP10 isoform 4 (UniProt Q92851)	-0.075
CPT2 (UniProt P23786)	-0.306
CBX1 (UniProt P83916)	0.04
CD151 (UniProt P48509)	0.068
CS (UniProt O75390)	-0.157
CSTF3 (UniProt Q12996)	0.082
CAD (UniProt P27708)	-0.106
CCAR2 isoform 2 (UniProt Q8N163)	-0.063
COX5A (UniProt P20674)	0.411 (active)
CDK12 (UniProt Q9NYV4)	0
CHCHD2 (UniProt Q9Y6H1)	0.066
CALB1 (UniProt P05937)	-0.105

compound: Cc1ccc(NC(=O)c2ccc(CN3CC[C@H](N(C)C)C3)c(C(F)(F)F)c2)cc1Nc1nccc(-c2cncnc2)n1 [bafetinib]; assay: as above
Outline: as §1

Target	log2 fold change
C9orf72 (UniProt Q96LT7)	0.029
CDK13 (UniProt Q14004)	0.092
CTBS (UniProt Q01459)	-0.483 (active)
CCNB1 (UniProt P14635)	-0.018
COMT (UniProt P21964)	0.011
CEPT1 (UniProt Q9Y6K0)	-0.048
COPS4 (UniProt Q9BT78)	0.003
COASY isoform 2 (UniProt Q13057)	-0.009
CNOT1 (UniProt A5YKK6)	0.009
CETN3 (UniProt O15182)	-0.052
CPSF6 isoform 2 (UniProt Q16630)	0.079
CASTOR2 (UniProt A6NHX0)	-0.063
CASC3 (UniProt O15234)	-0.064
CLUH, A0A494C0R8	0.016
CLTB (UniProt P09497)	0.095
CLCN3 isoform 2 (UniProt P51790)	-0.044
CDC123 (UniProt O75794)	0.015
CD55 isoform 7 (UniProt P08174)	0.168

Target	log2 fold change
CLUH (UniProt O75153)	0.007
CSNK1A1 (UniProt P48729)	-0.044
CNTN4 (UniProt Q8IWV2)	-0.109
CDC42BPA isoform 6 (UniProt Q5VT25)	0.051
CDK5RAP1 (UniProt Q96SZ6)	-0.052
CASP10 isoform 4 (UniProt Q92851)	0.001
CPT2 (UniProt P23786)	-0.115
CBX1 (UniProt P83916)	-0.037
CD151 (UniProt P48509)	0.135
CS (UniProt O75390)	0.013
CSTF3 (UniProt Q12996)	-0.004
CAD (UniProt P27708)	0.011
CCAR2 isoform 2 (UniProt Q8N163)	0.007
COX5A (UniProt P20674)	-0.079
CDK12 (UniProt Q9NYV4)	0.298
CHCHD2 (UniProt Q9Y6H1)	-0.026
CALB1 (UniProt P05937)	-0.076
